Laboratory results reported in PubChem BioAssay (NCATS).
Results filed as inconclusive are left out. Calls of active or inactive are those of the source. Calls come from the whole dose curve; as a rule, active = well fitted curve in the direction sought with a large enough effect; inconclusive = small, poorly fitted or top-dose-only effect, or another doubt; inactive = no such curve, though single readings can be large; an effect the other way counts as inactive or inconclusive.

Columns and labels:
[1] = target: Cellular tumor antigen p53 (Homo sapiens) (UniProt P04637); test: Primary qHTS for small molecule compounds that upregulate eGFP-tagged delta133p53alpha (in N-terminal) cells. (AID 2060322); settings: NCI-H358 eGFP-delta133p53alpha fluorescence, 24 h; activation: stronger effect = higher value;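 note: cells pre-induced with doxycycline then dosed without doxycycline; series mostly up to about 56 µM; 0% = DMSO vehicle and 100% = reference activator; nearly all actives have a fitted effect of over 75% in size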
Outline: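 NCI-H358 cells pre-induced 24 h with 10 ng/ml doxycycline for eGFP-delta133p53alpha, plated dox-free and exposed 24 h at 37C to titrated compounds. Fixed, Hoechst-stained; gated GFP peak intensity by laser scanning cytometry, normalized to DMSO (0%) and 57.5 uM 5-azacytidine (100%).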

[2] = target: Aldehyde dehydrogenase, mitochondrial (Homo sapiens) (UniProt P05091); test: qHTS for Inhibitors of the Aldehyde Dehydrogenase Family (ALDH2) Primary screen (AID 2061308);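 note: plate controls were vehicle for no effect and reference inhibitor for full effect; nearly all actives have a fitted effect of over 55% in size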
[3] = target: Retinaldehyde dehydrogenase 3 (Homo sapiens) (UniProt P47895); test: qHTS for Inhibitors of the Aldehyde Dehydrogenase Family (ALDH1A3) Primary screen (AID 2061315);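 note: plate controls were DMSO vehicle for no effect and reference inhibitor for full effect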

Cellular tumor antigen p53 (Homo sapiens), sequence (P04637 whole entry, looked up): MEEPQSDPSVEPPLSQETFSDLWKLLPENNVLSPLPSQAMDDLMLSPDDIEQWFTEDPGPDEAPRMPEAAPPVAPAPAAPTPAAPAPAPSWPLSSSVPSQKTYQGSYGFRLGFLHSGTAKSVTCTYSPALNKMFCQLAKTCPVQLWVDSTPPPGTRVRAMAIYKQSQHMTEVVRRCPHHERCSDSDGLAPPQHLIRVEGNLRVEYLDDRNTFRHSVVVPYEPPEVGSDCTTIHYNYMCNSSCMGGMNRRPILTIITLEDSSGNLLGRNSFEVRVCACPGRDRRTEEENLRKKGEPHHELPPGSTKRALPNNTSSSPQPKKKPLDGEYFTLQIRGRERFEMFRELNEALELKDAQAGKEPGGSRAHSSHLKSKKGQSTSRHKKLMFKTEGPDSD

COc1ccc2c3ccnc4ccc(=O)n(c2c1)c43
inactive: activation [1] 17% | Potency [2] | Potency [3]

Cc1ncc(CCCN(C)C)cc1Nc1ncc2c(n1)-c1ccc(C(F)(F)F)cc1NC(=S)C2
inactive: activation [1] 22.3% | Potency [2] | Potency [3]

COc1cc(C(C)=O)ccc1O[C@@H]1O[C@H](CO[C@@H]2O[C@@H](C)[C@H](O)[C@@H](O)[C@H]2O)[C@@H](O)[C@H](O)[C@H]1O
inactive: activation [1] -13% | Potency [2] | Potency [3]

CC1(C)C2CC[C@@]34CC(CC[C@H]3[C@]2(C)CC[C@@H]1O[C@@H]1O[C@H](CO)[C@@H](O)[C@H](O)[C@H]1O)[C@](C)(O)C4 (stereo partly drawn)
inactive: activation [1] -22.1% | Potency [2] | Potency [3]

CC1CC(=O)C2=C(O1)OC1(C)CCC3C(C)(C)C4OC4C(=O)C3(C)C1C2 (stereo not drawn)
inactive: activation [1] 16.1% | Potency [2] | Potency [3]

C#C[C@]1(OC(C)=O)CC[C@H]2[C@@H]3CCC4=C[C@@H](OC(C)=O)CC[C@@H]4[C@H]3CC[C@@]21C
inactive: activation [1] 6.33% | Potency [2] | Potency [3]

COC1CC(=O)C23C(=O)NC(CC(C)C)C2C(C)C(C)=CC3/C=C(\C)CCC(O)C1O (stereo not drawn)
inactive: activation [1] 23.7% | Potency [2] | Potency [3]

COC(=O)C1=CO[C@@H](O[C@@H]2O[C@H](CO)[C@@H](O)[C@H](O)[C@H]2O)[C@@H]2[C@@H](CO)[C@@H](O)C(O)[C@H]12 (stereo partly drawn)
inactive: activation [1] -1.79% | Potency [2] | Potency [3]

CC1COC2(OC3CC4C5CC(O[C@@H]6O[C@H](C)[C@@H](O[C@@H]7O[C@@H](C)[C@H](O)[C@@H](O)[C@H]7O)[C@H](O)[C@H]6O)C6CC(O)CCC6(C)C5CCC4(C)C3C2C)C(O)C1 (stereo partly drawn)
inactive: activation [1] -10.7% | Potency [2] | Potency [3]

C[C@@H]1O[C@@H](O[C@H]2[C@H](O[C@H]3CC[C@@]4(C)C(CC[C@]5(C)C4CC=C4C6CC(C)(C)CC[C@]6(C(=O)O[C@@H]6O[C@H](CO[C@@H]7O[C@H](CO)[C@@H](O[C@@H]8O[C@@H](C)[C@H](O)[C@@H](O)[C@H]8O)[C@H](O)[C@H]7O)[C@@H](O)[C@H](O)[C@H]6O)CC[C@]45C)[C@]3(C)CO)OC[C@H](O)[C@@H]2O)[C@H](O)[C@H](O)[C@H]1O (stereo partly drawn)
inactive: activation [1] 3.82% | activity change, negative = inhibition [2] 15.8% [at 11.2 µM] | activity change, negative = inhibition [3] 17.4% [at 11.2 µM]

C[C@@H]1O[C@@H](OC2C(O[C@H]3[C@H](O[C@H]4CC[C@@]5(C)C(CC[C@]6(C)C5CC=C5C7CC(C)(C)CC(O)[C@]7(C)CC[C@]56C)C4(C)C)O[C@H](C(=O)O)[C@@H](O)[C@@H]3O)OC(CO)C(O)C2O)[C@H](O)[C@H](O)[C@H]1O (stereo partly drawn)
inactive: activation [1] -6.11% | Potency [2] | Potency [3]
